This is part of a sample that, as a whole, favours compounds with a hit. Of some 83,000 tested, about 20% had one in any assay.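 Single-dose data. Exposure time 48 hours. Values below 10 considered active.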 The source made the active and inactive calls.
What was measured:
Assay in all cases: NCI-60 one-dose screen, 48 h (100 = growth as untreated, 0 = no growth, -100 = all killed)
Details in all cases: 10 µM unless noted
NCI-H23 lung = system: NCI-H23 lung
NCI-H226 lung = system: NCI-H226 lung
NCI-H322M lung = system: NCI-H322M lung
HOP-62 NSCLC = system: HOP-62 NSCLC
HOP-92 NSCLC = system: HOP-92 NSCLC
NCI-H522 lung = system: NCI-H522 lung
A549/ATCC NSCLC = system: A549/ATCC NSCLC
786-0 renal = system: 786-0 renal
COLO 205 colon = system: COLO 205 colon
DU-145 prostate = system: DU-145 prostate
K-562 leukemia = system: K-562 leukemia
MDA-MB-231 breast = system: MDA-MB-231 breast
RXF 393 renal = system: RXF 393 renal
SF-268 CNS = system: SF-268 CNS
SF-295 CNS = system: SF-295 CNS
SF-539 CNS = system: SF-539 CNS
UACC-257 melanoma = system: UACC-257 melanoma
M14 melanoma = system: M14 melanoma
MALME-3M melanoma = system: MALME-3M melanoma

Measured: growth

O=C(NC1=CC(=O)c2ccccc2C1=O)c1ccccc1
inactive: NCI-H23 lung 18.7% | NCI-H226 lung 37.3% | NCI-H322M lung 57.9% | HOP-62 NSCLC 49.7% | A549/ATCC NSCLC 23.8% | 786-0 renal 39.9% | COLO 205 colon 48% | DU-145 prostate 63.4% | MDA-MB-231 breast 16.9% | RXF 393 renal 35.3% | SF-268 CNS 39.3% | SF-539 CNS 10.5% | M14 melanoma 33.9%
active: HOP-92 NSCLC -84.1% | NCI-H522 lung -48.8% | K-562 leukemia -0.828% | SF-295 CNS 4.13% | UACC-257 melanoma -4.63%

COc1cc(-c2cc3cc(O)ccc3oc2=O)cc(OC)c1OC
inactive: NCI-H23 lung 101% | NCI-H226 lung 89.2% | NCI-H322M lung 85.9% | HOP-62 NSCLC 90.9% | HOP-92 NSCLC 86.5% | NCI-H522 lung 86.5% | A549/ATCC NSCLC 107% | 786-0 renal 98.2% | COLO 205 colon 102% | DU-145 prostate 107% | K-562 leukemia 89.1% | MALME-3M melanoma 112% | MDA-MB-231 breast 72.8% | RXF 393 renal 101% | SF-268 CNS 102% | SF-295 CNS 91.9% | SF-539 CNS 87.1% | M14 melanoma 86.9%

COc1cc2c3c(c4c5ccccc5[nH]c4c2c(OC)c1OC)C(=O)N(O)C3=O
inactive: NCI-H23 lung 54.9% | NCI-H226 lung 42.6% | NCI-H322M lung 37.4% | HOP-62 NSCLC 38% | HOP-92 NSCLC 78.4% | NCI-H522 lung 45.7% | A549/ATCC NSCLC 60.3% | 786-0 renal 69.6% | COLO 205 colon 61.1% | DU-145 prostate 71.7% | K-562 leukemia 20.8% | MALME-3M melanoma 78.5% | MDA-MB-231 breast 44.2% | RXF 393 renal 52.2% | SF-268 CNS 49.3% | SF-295 CNS 47.8% | SF-539 CNS 30.9% | M14 melanoma 37.5%

CC(=O)NC1=C(C#N)C(c2ccccc2Cl)c2c(ccc3ccccc23)O1 (stereo not given)
inactive: NCI-H23 lung 76.2% | NCI-H226 lung 83.5% | NCI-H322M lung 86.8% | HOP-62 NSCLC 59.2% | HOP-92 NSCLC 72.5% | NCI-H522 lung 39.2% | A549/ATCC NSCLC 67.1% | 786-0 renal 82.7% | COLO 205 colon 79.5% | DU-145 prostate 89.1% | K-562 leukemia 19.4% | MALME-3M melanoma 48.4% | MDA-MB-231 breast 66.6% | RXF 393 renal 77.2% | SF-268 CNS 68.5% | SF-295 CNS 25.7% | SF-539 CNS 58.4% | UACC-257 melanoma 76.7% | M14 melanoma 31.1%

COc1ccc2[nH]cc(-c3nc(-c4c[nH]c5ncccc45)cs3)c2c1
active: COLO 205 colon -10.2% | RXF 393 renal 1.36% | UACC-257 melanoma -57%
inactive: NCI-H23 lung 48.3% | NCI-H226 lung 53.2% | NCI-H322M lung 44.5% | HOP-62 NSCLC 53.5% | HOP-92 NSCLC 25.9% | NCI-H522 lung 31.3% | A549/ATCC NSCLC 22.4% | 786-0 renal 16.2% | DU-145 prostate 47.1% | K-562 leukemia 18.3% | MDA-MB-231 breast 39.1% | SF-268 CNS 58.8% | SF-295 CNS 10.6% | SF-539 CNS 25.2% | M14 melanoma 16.1%

Nc1c2c(nc3ccc(Cl)cc13)CC(c1ccccc1)CC2=O (stereo not given)
inactive: NCI-H23 lung 58.6% | NCI-H226 lung 85% | NCI-H322M lung 62.1% | HOP-62 NSCLC 53.9% | HOP-92 NSCLC 84.6% | NCI-H522 lung 41.1% | A549/ATCC NSCLC 56.7% | 786-0 renal 55.1% | COLO 205 colon 39.3% | DU-145 prostate 63.9% | K-562 leukemia 18% | MALME-3M melanoma 40.3% | MDA-MB-231 breast 66.8% | RXF 393 renal 55.8% | SF-268 CNS 64.1% | SF-295 CNS 24.5% | SF-539 CNS 38.5% | UACC-257 melanoma 64% | M14 melanoma 13.9%

CC1(C)C(=O)/C(=C\c2cccnc2)C[C@]2(C)[C@H]3CC[C@@H]4[C@@H](C(=O)/C=C/c5ccncc5)CC[C@@]4(C)[C@]3(C)CC[C@@H]12
active: NCI-H23 lung 5.99% | NCI-H226 lung 1.56% | HOP-62 NSCLC 2.07% | A549/ATCC NSCLC 1.98% | 786-0 renal -55.7% | DU-145 prostate -1.7% | K-562 leukemia 3.14% | MALME-3M melanoma 0.438% | RXF 393 renal -84.2% | SF-539 CNS 1.24% | M14 melanoma -13%
inactive: NCI-H322M lung 39.9% | NCI-H522 lung 30.1% | COLO 205 colon 12.3% | MDA-MB-231 breast 16.8% | SF-268 CNS 27.3% | SF-295 CNS 15.9% | UACC-257 melanoma 49.3%

O=C1c2cccc3cccc(c23)C(=O)N1CC#Cc1ccc2c3c(cccc13)C(=O)N(CCO)C2=O
inactive: NCI-H23 lung 81% | NCI-H226 lung 91.9% | NCI-H322M lung 94.9% | HOP-62 NSCLC 84.5% | HOP-92 NSCLC 86.4% | NCI-H522 lung 92% | A549/ATCC NSCLC 97.3% | 786-0 renal 98.1% | COLO 205 colon 118% | DU-145 prostate 88.6% | K-562 leukemia 95.1% | MALME-3M melanoma 100% | MDA-MB-231 breast 66.9% | RXF 393 renal 85.1% | SF-268 CNS 78.9% | SF-295 CNS 98.7% | SF-539 CNS 90.8% | UACC-257 melanoma 94.2% | M14 melanoma 84.8%

CCC(c1ccc(OC)cc1)C(CC)c1ccc(O)c(CN2CCCCC2)c1 (stereo not given)
active: COLO 205 colon -12.9%
inactive: NCI-H23 lung 63.5% | NCI-H226 lung 70% | NCI-H322M lung 70.7% | HOP-62 NSCLC 95.5% | HOP-92 NSCLC 52.2% | NCI-H522 lung 72.3% | A549/ATCC NSCLC 84% | 786-0 renal 59.5% | DU-145 prostate 86.6% | K-562 leukemia 15.4% | MALME-3M melanoma 28.1% | MDA-MB-231 breast 77.6% | RXF 393 renal 53.7% | SF-268 CNS 86.1% | SF-295 CNS 78.9% | SF-539 CNS 69.3% | M14 melanoma 44.3%

CC(C)c1cc(C(=O)O)c(O)c(C(C)C)c1.CC(C)c1cc(C(=O)O)c(O)c(C(C)C)c1.[Mn]
inactive: NCI-H23 lung 110% | NCI-H226 lung 103% | NCI-H322M lung 110% | HOP-62 NSCLC 112% | NCI-H522 lung 79.5% | A549/ATCC NSCLC 99.9% | 786-0 renal 101% | COLO 205 colon 112% | DU-145 prostate 108% | K-562 leukemia 94.8% | MALME-3M melanoma 103% | MDA-MB-231 breast 103% | RXF 393 renal 129% | SF-268 CNS 96.2% | SF-295 CNS 107% | SF-539 CNS 105% | UACC-257 melanoma 98.8% | M14 melanoma 107%
active: HOP-92 NSCLC -39.3%

C(=C\c1c[nH]c2ccccc12)/c1ccc2ccccc2n1
inactive: NCI-H23 lung 91.3% | NCI-H226 lung 76.5% | NCI-H322M lung 77.5% | HOP-62 NSCLC 89.6% | HOP-92 NSCLC 61.3% | NCI-H522 lung 53.8% | A549/ATCC NSCLC 63.3% | 786-0 renal 77.8% | COLO 205 colon 84.4% | DU-145 prostate 92.7% | K-562 leukemia 51.9% | MDA-MB-231 breast 56.4% | RXF 393 renal 92.1% | SF-268 CNS 71.4% | SF-295 CNS 81.4% | SF-539 CNS 87.9% | UACC-257 melanoma 90.2% | M14 melanoma 82.2%

COc1ccc2nc(-c3cc(-c4cc(OC)c(OC)c(OC)c4)n[nH]3)[nH]c2c1
active: NCI-H23 lung 7.44% | NCI-H226 lung -48.9% | HOP-62 NSCLC -1.25% | NCI-H522 lung -15.1% | A549/ATCC NSCLC 6.33% | COLO 205 colon -20% | K-562 leukemia -10.7% | MALME-3M melanoma -40.4% | UACC-257 melanoma -13.4% | M14 melanoma 9.11%
inactive: NCI-H322M lung 31.1% | HOP-92 NSCLC 22% | 786-0 renal 59.5% | DU-145 prostate 11.8% | MDA-MB-231 breast 36.2% | RXF 393 renal 45.8% | SF-268 CNS 10.7% | SF-539 CNS 34.4%

Source: PubChem BioAssay (NCI)
